In experiment [1] the test system is TRPC4 beta (transient receptor potential cation channel C4), mouse. The experiment is described as follows: TRPC4 cation channel opening, retest – cell-based, Fluo4 calcium, HEK293 TRPC4beta/mu-opioid, duplicates, 10 µM, confirmation (AID 2426;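 active = fluorescence ratio normalized to control raised more than 50% in primary screen plus both repeat runs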). The following applies: Fluo4 calcium fluorescence, at 10 µM; hits give high values.
Experiment [2] relates to transient receptor potential cation channel C4 beta (TRPC4), mouse. In words: TRPC4 cation channel opening, second retest – cell-based, second round, Fluo4, HEK293 TRPC4beta/mu-opioid, 1 µM, confirmation (AID 2461). The note with it: Fluo4 calcium fluorescence, at 1 µM; hits give high values.
Experiment [3] concerns TRPC4 (transient receptor potential cation channel C4 beta), mouse. The experiment is described as follows: potentiation of DAMGO EC20 TRPC4 response – cell-based, second round, Fluo-4, HEK293 TRPC4beta/mu-opioid, 1 µM, confirmation (AID 2554;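 active = primary screen hit whose fluorescence ratio, in both repeats, exceeds the weak agonist control mean by 3 SD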). The note with it: DAMGO EC20, Fluo-4 calcium flux, at 1 µM; hits give high values. A general note: A change in cytosolic calcium serves as a functional read-out for many receptors and channels.

For experiment [4], the system named is TRPC4 beta (transient receptor potential cation channel C4), mouse. In words: potentiation of DAMGO EC20 TRPC4 response – cell-based, Fluo-4, HEK293 TRPC4beta/mu-opioid, confirmation (AID 2555;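 active = primary screen hit whose calcium fluorescence ratio, in both repeats, exceeds the weak agonist control mean by 3 SD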). The note with it: DAMGO EC20, Fluo-4 calcium flux, at 10 µM; hits give high values.
Experiment [5] has as its target Short transient receptor potential channel 4 (Mus musculus) (UniProt Q9QUQ5). In words: blockers of DAMGO-evoked TRPC4 calcium flux – cell-based, Fluo4, HEK293 TRPC4beta/mu-opioid, confirmation (AID 2636;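 active = calcium signal cut by more than 3 SD below the full-agonist control yet still positive, in both repeats and the earlier primary screen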). The note with it: at 10 µM; hits give high values.
The target is the same in experiment [6]. The experiment is described as follows: blockers of DAMGO-evoked TRPC4 calcium flux – cell-based, second round, Fluo4, HEK293 TRPC4beta/mu-opioid, 1 µM, confirmation (AID 2637;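 active = calcium signal ratio cut to more than 3 SD under the fully stimulated control mean yet still positive, in both repeats and the primary screen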;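 as to inhibition: percent of integrated ratio relative to wells lacking test compound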). The following applies: at 1 µM; hits give high values.
Experiment [7] has the same target. In words: calcium entry via TRPC4 opening agents – cell-based, HEK293 TRPC4/mu-opioid, Fluo-4 calcium, dose response (AID 434937;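 active = primary screen activator hit with a dose response curve and TRPC4 channel activation at any tested dose; inactive = no activation, no dose response, or not a primary hit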).
For experiment [8] the target is unchanged. In words: potentiation of DAMGO-evoked TRPC4 calcium signal – cell-based, HEK293 TRPC4/mu-opioid, Fluo-4 calcium, EC20 DAMGO, dose response (AID 434941;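 active = earlier screen potentiator hit that boosts the TRPC4 ion channel at some dose, with a dose response; inactive = no potentiation, no dose response, or not a prior hit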;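 also: calcium entry triggered by an EC20 dose of DAMGO at the co-expressed mu-opioid receptor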).
Experiment [9] shares this target. The experiment is described as follows: block of DAMGO-driven TRPC4 calcium entry – cell-based, HEK293 TRPC4/mu-opioid, Fluo-4 calcium, dose response (AID 434942;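 active = primary screen inhibitor hit that blocks the TRPC4 channel at some tested dose, yielding a dose curve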).
Experiment [10] addresses Short transient receptor potential channel 6 (Mus musculus) (UniProt Q61143). The experiment is described as follows: TRPC6 blockade by TRPC4 inhibitor hits – cell-based, HEK293, membrane potential dye, duplicate, selectivity assay for TRPC4 inhibitor project, confirmation (AID 434948;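 active = active in primary screen and both duplicates, each dropping signal beyond three positive-control SD with fluorescence still positive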). The following applies: HEK293 TRPC6, membrane potential dye fluorescence, at 10 µM, stimulated with maximal-effect acetylcholine; hits give high values.

Experiment [11] shares this target. The experiment is described as follows: TRPC6 opening by TRPC4 activator hits – cell-based, HEK293, membrane potential dye, duplicate, selectivity assay for TRPC4 activator project, confirmation (AID 434950;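 active = membrane potential signal rise above negative control mean plus 3 SD in both duplicates, also active in the earlier TRPC4 screen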;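 as to activation: 0% = buffer only wells and 100% = acetylcholine maximal-effect wells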). The following applies: HEK293 TRPC6, membrane potential fluorescence, at 10 µM; activation: hits give high values; outcome: activation.
Experiment [12] shares this target. The experiment is described as follows: positive modulators of mouse TRPC6 channel – HEK293 cells, membrane potential dye, duplicate, selectivity assay for TRPC4 potentiator project, confirmation (AID 434952;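 active = compound raising the membrane signal above positive-control mean plus 3 SD in both repeats, and a primary screen hit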). The following applies: HEK293 TRPC6, membrane potential dye fluorescence, at 10 µM, maximal acetylcholine added after compound; hits give high values.
Experiment [13] deals with Short transient receptor potential channel 4 (Mus musculus) (UniProt Q9QUQ5). In words: calcium flux activators in TRPC4/5HT1a cells, counter-screen for TRPC4 activator project, cell-based, second counter screen, HEK293 TRPC4/5HT1a, Fluo-4 (AID 434977;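 active = calcium signal rise above buffer-control mean plus 5 SD in both duplicates, and also a hit in the primary screen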). The note with it: Fluo-4 calcium flux, at 10 µM; hits give high values.
A short description of experiment [14]: serotonin-gated TRPC4 signal block – cell-based, second counter screen, HEK293 TRPC4/5HT1a, Fluo-4, counter-screen for TRPC4 inhibitor project, confirmation (AID 434978;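 active = primary screen active whose calcium signal fell more than 3 SD beyond the full-serotonin control mean in both duplicate plates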;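 as to outcome: serotonin given first at submaximal then at maximal dose after compound preincubation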). The following applies: Fluo-4 calcium flux, at 10 µM, serotonin added to trigger calcium flux; hits give high values. For orientation: A counterscreen serves to expose hits that act by an unwanted route or on another target.

For experiment [15], the system named is TRPC4 (mouse), co-expressed with 5HT1a in HEK293. In words: enhancement of serotonin-evoked TRPC4 response – cell-based, second counter screen, HEK293 TRPC4/5HT1a, Fluo-4, counter-screen for TRPC4 potentiator project, confirmation (AID 434979;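 active = signal rise over 3 SD above mean of control wells given weak agonist, in both repeats and first screen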). The note with it: Fluo-4 calcium flux, at 10 µM, serotonin added at its EC20 dose; hits give high values.
The nature of experiment [16]: nonspecific calcium rise without TRPC4 – cell-based, HEK293 mu-opioid receptor line, counter-screen for TRPC4 activator project, confirmation (AID 449723;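 active = hit in primary screen, with calcium signal over 5 SD above buffer well mean in both duplicates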;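 also: counter screen cells carry the mu-opioid receptor alone and lack TRPC4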). The following applies: HEK293 mu-opioid cells, Fluo-4 calcium fluorescence, at 10 µM; hits give high values.
Experiment [17] is described as follows: nonspecific potentiation of DAMGO calcium response – cell-based, HEK293 mu-opioid receptor line, counter-screen for TRPC4 allosteric potentiator project, confirmation (AID 449724;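 active = calcium signal rise more than 3 SD above the low-dose agonist control mean, in both duplicate plates and the primary screen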;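 also: HEK293 cells carrying mu-opioid receptor only with no TRPC4 channel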). The following applies: HEK293 mu-opioid receptor cells, Fluo-4 calcium flux, at 10 µM, compound added before EC20 DAMGO stimulus; hits give high values.

For part of these data: Results with a measured potency or affinity are listed apart. Active and inactive are the calls of the source.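 The calls were made as follows, unless noted: active = primary screen active and over 50% activation in each of two duplicate runs; inactive = the rest.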

One may read the inhibition as the share of the control response that was lost under treatment.

Short transient receptor potential channel 6 (Mus musculus), sequence (Q61143 whole entry, looked up): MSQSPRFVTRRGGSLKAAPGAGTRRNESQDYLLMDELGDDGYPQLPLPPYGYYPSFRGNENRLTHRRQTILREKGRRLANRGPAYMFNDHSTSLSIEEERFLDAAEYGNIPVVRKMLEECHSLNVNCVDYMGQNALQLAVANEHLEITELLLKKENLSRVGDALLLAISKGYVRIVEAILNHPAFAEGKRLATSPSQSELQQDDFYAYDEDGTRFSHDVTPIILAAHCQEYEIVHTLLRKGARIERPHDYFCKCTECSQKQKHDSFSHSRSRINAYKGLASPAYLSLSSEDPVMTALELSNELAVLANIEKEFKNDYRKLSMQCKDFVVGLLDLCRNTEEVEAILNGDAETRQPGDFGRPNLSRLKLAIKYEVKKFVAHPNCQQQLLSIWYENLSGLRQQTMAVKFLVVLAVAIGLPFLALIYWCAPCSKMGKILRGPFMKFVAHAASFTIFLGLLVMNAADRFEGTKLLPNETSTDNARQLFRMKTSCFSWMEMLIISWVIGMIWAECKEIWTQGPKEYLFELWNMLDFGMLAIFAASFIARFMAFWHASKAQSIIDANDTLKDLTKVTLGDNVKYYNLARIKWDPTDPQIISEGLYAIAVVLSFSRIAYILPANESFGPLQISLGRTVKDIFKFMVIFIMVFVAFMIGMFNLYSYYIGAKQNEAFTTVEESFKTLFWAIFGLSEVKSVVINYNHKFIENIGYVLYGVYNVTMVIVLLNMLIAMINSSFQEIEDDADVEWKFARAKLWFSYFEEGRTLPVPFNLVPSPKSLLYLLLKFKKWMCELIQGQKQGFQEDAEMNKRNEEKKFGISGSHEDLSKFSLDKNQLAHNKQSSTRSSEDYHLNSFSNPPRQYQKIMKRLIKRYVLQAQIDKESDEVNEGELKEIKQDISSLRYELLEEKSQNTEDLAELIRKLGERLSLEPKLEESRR
Short transient receptor potential channel 4 (Mus musculus), sequence (Q9QUQ5 whole entry, looked up): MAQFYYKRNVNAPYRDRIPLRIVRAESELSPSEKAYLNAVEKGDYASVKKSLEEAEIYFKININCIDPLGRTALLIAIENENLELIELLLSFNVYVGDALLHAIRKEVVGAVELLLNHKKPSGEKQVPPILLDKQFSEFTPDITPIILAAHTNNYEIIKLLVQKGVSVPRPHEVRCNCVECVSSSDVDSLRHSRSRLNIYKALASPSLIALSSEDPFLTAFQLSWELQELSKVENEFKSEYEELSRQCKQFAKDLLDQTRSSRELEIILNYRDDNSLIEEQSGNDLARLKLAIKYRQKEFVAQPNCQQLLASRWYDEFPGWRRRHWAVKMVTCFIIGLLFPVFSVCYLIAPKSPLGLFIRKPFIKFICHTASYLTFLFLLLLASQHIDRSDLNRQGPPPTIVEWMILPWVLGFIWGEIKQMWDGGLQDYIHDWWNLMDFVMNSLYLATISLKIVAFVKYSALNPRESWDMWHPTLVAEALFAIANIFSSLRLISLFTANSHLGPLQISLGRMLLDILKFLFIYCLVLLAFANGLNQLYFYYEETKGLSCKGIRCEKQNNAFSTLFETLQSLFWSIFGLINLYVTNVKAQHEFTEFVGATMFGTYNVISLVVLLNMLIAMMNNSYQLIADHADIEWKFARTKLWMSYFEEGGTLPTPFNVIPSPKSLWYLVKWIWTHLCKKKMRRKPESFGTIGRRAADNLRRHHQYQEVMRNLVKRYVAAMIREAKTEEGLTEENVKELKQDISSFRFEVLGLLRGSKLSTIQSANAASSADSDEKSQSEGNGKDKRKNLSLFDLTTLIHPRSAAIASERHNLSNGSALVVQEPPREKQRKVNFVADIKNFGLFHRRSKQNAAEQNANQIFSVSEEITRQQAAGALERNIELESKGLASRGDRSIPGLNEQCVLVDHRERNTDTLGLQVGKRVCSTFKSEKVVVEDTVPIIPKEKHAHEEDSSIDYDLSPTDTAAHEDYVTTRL

With `C/C(N)=C(/C#N)C(=O)COC(=O)C1CCC(C(C)(C)C)CC1` (stereo not given), the result in experiment [1], in experiment [2], in experiment [3], in experiment [4], in [5] and in experiment [6] was inactive. Also, the result in experiment [7], in experiment [8], in experiment [9], in experiment [10], in experiment [11] and in [12] was inactive. Moreover, the outcome in experiment [13], in experiment [14], in experiment [15], in [16] and in [17] was inactive.

With `C#CC[N+]1(CC#Cc2cccc3ccccc23)CCOCC1`, the outcome in experiment [1], in [2], in experiment [3], in experiment [5], in experiment [6] and in [7] was inactive. The result in experiment [8], in [9], in experiment [10], in experiment [11], in experiment [12] and in experiment [13] was inactive. For the same compound, the result in experiment [14], in [16] and in experiment [17] was inactive. In addition, the figures for the potentiation in experiment [4] and in [15] were 22% (active) and 26.3% (active), respectively.

On to `COc1ccc(C(=O)c2no[n+]([O-])c2C(=O)c2ccc(OC)cc2)cc1`, for which the outcome in experiment [1], in [2], in experiment [5], in experiment [6], in experiment [7] and in experiment [8] was inactive. The result in experiment [9], in experiment [10], in [11], in experiment [12], in [13] and in experiment [14] was inactive. Besides, the outcome in [16] and in experiment [17] was inactive. The results for the potentiation in experiment [3], in [4] and in experiment [15] were 9% (active), 50% (active) and 51.2% (active), respectively.

`COc1ccccc1N(C(=O)c1snc(C(N)=O)c1N)C(C(=O)NCc1ccccc1)c1ccc(O)cc1` (stereo not given): the outcome in [1], in experiment [2], in experiment [3], in experiment [4], in experiment [7] and in experiment [8] was inactive. Further, the result in experiment [9], in experiment [10], in experiment [11], in experiment [12], in experiment [13] and in [15] was inactive. In addition, the result in experiment [16] and in experiment [17] was inactive. Further, the inhibition is 91% (active) in [5], 51% (active) in experiment [6] and 26.4% (active) in experiment [14].

As to `CCc1cc2c3c(c(=O)oc2cc1OCC(=O)OC)CCCC3`, the result in experiment [1], in experiment [2], in experiment [3], in experiment [4], in [5] and in [6] was inactive. Besides, the outcome in experiment [7], in [8], in experiment [9], in experiment [10], in experiment [11] and in [12] was inactive. In addition, the result in [13], in [14], in experiment [15], in experiment [16] and in [17] was inactive.

`CC(C)CCNC(=O)CCC(=O)NNc1nc2ccccc2c2nc(-c3ccccc3)nn12`: the outcome in experiment [1], in experiment [2], in experiment [3], in [4], in experiment [5] and in experiment [6] was inactive. The result in experiment [7], in experiment [8], in experiment [9], in [10], in [11] and in [12] was inactive. The result in experiment [13], in experiment [14], in experiment [16] and in experiment [17] was inactive. The potentiation in [15] was 70.8% (active).

`Cc1ccccc1OCCNc1cc(N2CCNCC2)ccc1[N+](=O)[O-]`: the outcome in experiment [1], in experiment [2], in experiment [3], in [4], in experiment [5] and in experiment [6] was inactive. The result in [7], in experiment [8], in experiment [9], in experiment [10], in experiment [11] and in experiment [12] was inactive. The result in [13], in experiment [14], in [15], in experiment [16] and in experiment [17] was inactive.

Take `Cn1c2ccccc2c(=O)c2c(=O)n(-c3ccccc3)c(-c3ccc(C(C)(C)C)cc3)nc21`: the outcome in experiment [1], in experiment [2], in experiment [3], in experiment [4], in experiment [5] and in experiment [6] was inactive. The result in experiment [7], in experiment [8], in experiment [9], in experiment [10], in experiment [11] and in experiment [12] was inactive. The result in experiment [13], in experiment [14], in [15], in experiment [16] and in experiment [17] was inactive.

As to `O=[N+]([O-])c1ccc(C[n+]2cccc(O)c2)cc1`, the result in experiment [1], in experiment [2], in [3], in [4], in experiment [5] and in experiment [6] was inactive. The outcome in experiment [7], in experiment [8], in experiment [9], in experiment [10], in experiment [12] and in [13] was inactive. The outcome in experiment [14], in [15], in [16] and in experiment [17] was inactive. For the same compound, the activation in experiment [11] was 28.5% (active).

Turning to `Cc1ccc(/C=N/NC(=S)NC2CCCCC2)o1`, the outcome in experiment [1], in [2], in [3], in [5], in [6] and in [7] was inactive. For the same compound, the outcome in experiment [8], in experiment [9], in [10], in [11], in [12] and in experiment [13] was inactive. Moreover, the outcome in experiment [14], in experiment [16] and in [17] was inactive. Further, the potentiation in experiment [4] was 66% (active); in experiment [15], 85.1% (active).

`O=C1CCSc2ccc(Cl)cc2N1Cc1ccc(Cl)cc1`: the outcome in experiment [1], in [2], in [3], in experiment [4], in experiment [5] and in experiment [6] was inactive. For the same compound, the result in experiment [7], in experiment [8], in experiment [9], in experiment [10], in experiment [11] and in experiment [12] was inactive. Moreover, the outcome in experiment [13], in experiment [14], in experiment [15], in [16] and in experiment [17] was inactive.

As to `COc1ccc(C(=O)Nc2ccccc2N2CCN(C(=O)c3ccccc3)CC2)cc1Br`, the result in [1], in experiment [2], in [3], in experiment [4], in experiment [6] and in [7] was inactive. In addition, the result in experiment [8], in [9], in [10], in [11], in experiment [12] and in [13] was inactive. Moreover, the result in experiment [14], in [15], in [16] and in experiment [17] was inactive. For the same compound, the inhibition in [5] is 75% (active).

Turning to `CC(=O)c1ccc(N2CCN(C(=O)CCS(=O)(=O)c3ccc4c(c3)NC(=O)CS4)CC2)cc1`, the outcome in [1], in [2], in experiment [3], in experiment [4], in experiment [5] and in experiment [6] was inactive. In addition, the outcome in experiment [7], in [8], in experiment [9], in experiment [10], in experiment [11] and in [12] was inactive. In addition, the result in [13], in [14], in experiment [16] and in experiment [17] was inactive. In addition, the potentiation in [15] was 20.9% (active).

Take `CC(=O)c1ccc(N2CCN(c3ccc(S(=O)(=O)NCCCN(C)C)cc3[N+](=O)[O-])CC2)cc1`: the result in experiment [1], in experiment [2], in experiment [5], in [6], in experiment [7] and in [8] was inactive. The result in [9], in experiment [10], in [11], in experiment [12], in [13] and in experiment [14] was inactive. The outcome in experiment [16] and in experiment [17] was inactive. Also, the potentiation in experiment [3] is 12% (active); in experiment [4] it was 19% (active); in [15], 14.6% (active).

Consider `Cc1cccc(Cn2c(=O)c3c(nc4n3CCCN4Cc3ccccc3)n(C)c2=O)c1`, for which the outcome in experiment [1], in [2], in experiment [5], in [6], in [7] and in experiment [8] was inactive. Moreover, the result in experiment [9], in experiment [10], in [11], in experiment [12], in experiment [13] and in experiment [14] was inactive. For the same compound, the result in [16] and in experiment [17] was inactive. Moreover, the potentiation in experiment [3] was 14% (active); in [4], 120% (active); in experiment [15], 75.2% (active).

(Values after PubChem BioAssay.)
